Assay [1] deals with RAW-Dual. Nature of the assay: NF-kB SEAP reporter activity, fold change vs agonist alone; higher = enhanced NF-kB activity. The conditions noted are these: library stock concentration (final ~1000-fold dilution): 10 mM. Put shortly:
(§1)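 After 50 nL of library stock was delivered by pin tool to RAW-Dual macrophages (50,000 cells/well, DMEM, 384-well plates), a PRR agonist was added 1 h later and the plates were kept at 37 °C, 5% CO2. Twenty hours later, IRF was read from supernatant by QuantiLuc luminescence and NF-κB by QuantiBlue absorbance at 620 nm. Reporter activity is stated as fold change over agonist-alone wells. Wells with IncuCyte confluency under 70% of agonist controls in both mask sets were counted as cytotoxic.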

The subject of assay [2] is RAW-Dual. Nature of the assay: NF-kB SEAP reporter activity, fold change vs agonist alone; cytotoxicity flag (confluency mask): not cytotoxic; higher = enhanced NF-kB activity. Put shortly: as §1
Assay [3] concerns RAW-Dual. Kind of assay: NF-kB SEAP reporter activity, fold change vs agonist alone; cytotoxicity flag (confluency mask): cytotoxic (confluency <70% of control); higher = enhanced NF-kB activity. The method in brief: as §1
Setting [4] is: cytotoxicity flag (confluency mask): not cytotoxic, agonist: Imiquimod (TLR7) […].
Setting [5] is: cytotoxicity flag (confluency mask): not cytotoxic, agonist: MPLA (TLR4) […].
The mark [6] stands for this setting: agonist: ODN 1826 (TLR9) 0.5 ug/mL.
Setting [7] is: agonist: Pam2CSK4 (TLR2/6) 0.1 ug/mL.
[8] abbreviates: agonist: Pam3CSK4 (TLR2/1) 0.1 ug/mL.
The mark [9] stands for this setting: cytotoxicity flag (confluency mask): cytotoxic (confluency <70% of control), agonist: Imiquimod (TLR7) […].
Where [10] appears, read: cytotoxicity flag (confluency mask): cytotoxic (confluency <70% of control), agonist: MPLA (TLR4) […].

± gives the standard deviation of the averaged measurements. The full ranking holds about 2,900 compounds; the median of “NF-kB SEAP reporter activity, fold change vs agonist alone” is about 0.99, and the highest 2% start at about 2.6. This excerpt belongs to a sample that is enriched for the highest values.

For the molecule `COc1cc2c(OC3OC(CO)C4OC(C)(C)OC4C3O)c3c(c(-c4ccc5c(c4)OCO5)c2cc1OC)C(=O)OC3` (centres undefined), the “NF-kB SEAP reporter activity” value came to 0.364 in the assay with RAW-Dual [1] (setting [4]) and 2.28 with RAW-Dual [1] (setting [5]).
`COc1cc(-c2oc3cc(O)cc(O)c3c(=O)c2OC2OC(CO)C(O)C(O)C2OC2OC(C)C(O)C(O)C2O)ccc1O` (centres undefined): the figures for the “NF-kB SEAP reporter activity” value in the assay with RAW-Dual [1] (setting [4]) and with RAW-Dual [1] (setting [5]) were 0.928 and 1.05, respectively.
For the molecule `COc1cc(/C=C/CO)cc(OC)c1OC1OC(CO)C(O)C(O)C1O` (centres undefined) (library stock concentration (final ~1000-fold dilution): 10 mM), the “NF-kB SEAP reporter activity” value in the assay with RAW-Dual [2] (agonist: LPS (TLR4) 0.1 ug/mL) was determined as 1.08; in the assay on RAW-Dual [2] (setting [6]) it was 1.01; in the assay with RAW-Dual [2] (setting [7]) it was 1.11; in the assay on RAW-Dual [2] (setting [8]), 1.15.
Turning to `COc1cc(/C=C/CO)cc(OC)c1OC1OC(CO)C(O)C(O)C1O` (centres undefined), the “NF-kB SEAP reporter activity” value was found to be 1.03 in the assay with RAW-Dual [1] (setting [4]) and 1.08 in the assay with RAW-Dual [1] (setting [5]).
Regarding `COc1cc2c(OC3OC(CO)C4OC(C)(C)OC4C3O)c3c(c(-c4ccc5c(c4)OCO5)c2cc1OC)C(=O)OC3` (centres undefined) (library stock concentration (final ~1000-fold dilution): 10 mM), the “NF-kB SEAP reporter activity” value was found to be 2.9 with RAW-Dual [2] (agonist: LPS (TLR4) 0.1 ug/mL), 0.644 in the assay with RAW-Dual [2] (setting [6]), 1.95 in the assay with RAW-Dual [2] (setting [7]) and 3.92 in the assay on RAW-Dual [2] (setting [8]).
In the case of `CC(NC(CCc1ccccc1)C(=O)O)C(=O)N1CCCC1C(=O)O.O.O` (centres undefined), the “NF-kB SEAP reporter activity” value in the assay on RAW-Dual [1] (setting [4]) came out at 0.942; in the assay on RAW-Dual [1] (setting [5]), 1.12.
Take `CC(NC(CCc1ccccc1)C(=O)O)C(=O)N1CCCC1C(=O)O.O.O` (centres undefined) (library stock concentration (final ~1000-fold dilution): 10 mM): the “NF-kB SEAP reporter activity” value in the assay on RAW-Dual [2] (agonist: LPS (TLR4) 0.1 ug/mL) worked out at 0.977; with RAW-Dual [2] (setting [6]), 1.07; with RAW-Dual [2] (setting [7]), 1.14; in the assay with RAW-Dual [2] (setting [8]), 1.09.
Consider `COc1cc(C(N)=O)nc(-c2cccc(C#C[C@]3(O)CCN(C)C3=O)c2)c1`, for which the “NF-kB SEAP reporter activity” value in the assay on RAW-Dual [1] (setting [4]) was found to be 0.839; with RAW-Dual [1] (setting [5]), 0.915.
As for `COc1cc(C(N)=O)nc(-c2cccc(C#C[C@]3(O)CCN(C)C3=O)c2)c1` (library stock concentration (final ~1000-fold dilution): 10 mM), the “NF-kB SEAP reporter activity” value in the assay with RAW-Dual [2] (agonist: LPS (TLR4) 0.1 ug/mL) turned out to be 1.39; in the assay on RAW-Dual [2] (setting [6]), 0.529; in the assay with RAW-Dual [2] (setting [7]), 0.699; with RAW-Dual [2] (setting [8]), 0.966.
In the case of `Cc1noc(C)c1-c1ccc(-c2cc(C(N)=O)c(NC(N)=O)s2)c(OC2CCNC2)c1` (centres undefined) (library stock concentration (final ~1000-fold dilution): 10 mM), the “NF-kB SEAP reporter activity” value in the assay with RAW-Dual [2] (agonist: LPS (TLR4) 0.1 ug/mL) was 0.567 ± 0.07; in the assay on RAW-Dual [2] (setting [6]), 0.449 ± 0.019; in the assay with RAW-Dual [2] (setting [7]) it was 0.275 ± 0.0078; in the assay with RAW-Dual [2] (setting [8]), 0.392 ± 0.058.
Turning to `Cc1noc(C)c1-c1ccc(-c2cc(C(N)=O)c(NC(N)=O)s2)c(OC2CCNC2)c1` (centres undefined), the entries for the “NF-kB SEAP reporter activity” value with RAW-Dual [1] (setting [4]) and in the assay with RAW-Dual [1] (setting [5]) were 0.654 ± 0.054 and 0.683 ± 0.15, respectively.
Consider `CCN(C(=O)c1c(O)n(C)c2cccc(Cl)c2c1=O)c1ccccc1`, for which the “NF-kB SEAP reporter activity” value in the assay with RAW-Dual [1] (setting [4]) was 0.913; in the assay on RAW-Dual [1] (setting [5]), 0.993.
With `CCN(C(=O)c1c(O)n(C)c2cccc(Cl)c2c1=O)c1ccccc1` (library stock concentration (final ~1000-fold dilution): 10 mM), the “NF-kB SEAP reporter activity” value in the assay with RAW-Dual [2] (agonist: LPS (TLR4) 0.1 ug/mL) worked out at 1.08; in the assay on RAW-Dual [2] (setting [6]), 1.06; in the assay with RAW-Dual [2] (setting [7]) it was 1.01; in the assay with RAW-Dual [2] (setting [8]), 1.
Regarding `C=C(Cc1ccccc1Cl)C(=O)OCC`, the “NF-kB SEAP reporter activity” value in the assay with RAW-Dual [1] (setting [9]) came out at 0.73; in the assay on RAW-Dual [1] (setting [10]), 0.891.
As for `C=C(Cc1ccccc1Cl)C(=O)OCC` (library stock concentration (final ~1000-fold dilution): 10 mM), the “NF-kB SEAP reporter activity” value was 0.636 in the assay with RAW-Dual [3] (agonist: LPS (TLR4) 0.1 ug/mL), 0.588 in the assay with RAW-Dual [3] (setting [6]), 0.682 with RAW-Dual [3] (setting [7]) and 0.806 in the assay on RAW-Dual [3] (setting [8]).
Consider `COCCNCc1ccc(-c2cc3nccc(Oc4ccc(NC(=O)C5(C(=O)Nc6ccc(F)cc6)CC5)cc4F)c3s2)nc1` (library stock concentration (final ~1000-fold dilution): 10 mM), for which the “NF-kB SEAP reporter activity” value with RAW-Dual [2] (agonist: LPS (TLR4) 0.1 ug/mL) was 0.36; with RAW-Dual [2] (setting [6]), 0.205; with RAW-Dual [2] (setting [7]) it was 0.0909; in the assay with RAW-Dual [2] (setting [8]), 0.149.
On to `Cn1cc(-c2cc(Oc3cc(F)c(NC(=O)C4(C(=O)Nc5ccccc5)CC4)cc3F)ccn2)cn1`, for which the results for the “NF-kB SEAP reporter activity” value with RAW-Dual [1] (setting [4]) and in the assay with RAW-Dual [1] (setting [5]) were 0.974 and 1.71, respectively.
Turning to `COc1cc2nccc(Oc3ccc(NC(=O)C4(C(=O)Nc5ccc(F)cc5)CC4)cc3)c2cc1OC.O=C(O)CC(O)C(=O)O` (library stock concentration (final ~1000-fold dilution): 10 mM), the “NF-kB SEAP reporter activity” value in the assay on RAW-Dual [2] (agonist: LPS (TLR4) 0.1 ug/mL) amounted to 0.861; in the assay on RAW-Dual [2] (setting [6]) it was 0.525; in the assay with RAW-Dual [2] (setting [7]), 0.284; with RAW-Dual [2] (setting [8]) it was 0.277.
For `Cn1cc(-c2cc(Oc3cc(F)c(NC(=O)C4(C(=O)Nc5ccccc5)CC4)cc3F)ccn2)cn1` (library stock concentration (final ~1000-fold dilution): 10 mM), the “NF-kB SEAP reporter activity” value with RAW-Dual [2] (agonist: LPS (TLR4) 0.1 ug/mL) was determined as 3.09; with RAW-Dual [2] (setting [6]) it was 0.863; in the assay on RAW-Dual [2] (setting [7]), 0.629; in the assay on RAW-Dual [2] (setting [8]), 0.98.
In the case of `COc1cc2nccc(Oc3ccc(NC(=O)C4(C(=O)Nc5ccc(F)cc5)CC4)cc3)c2cc1OC.O=C(O)CC(O)C(=O)O`, the figures for the “NF-kB SEAP reporter activity” value in the assay on RAW-Dual [1] (setting [4]) and with RAW-Dual [1] (setting [5]) were 0.796 and 0.939, respectively.
With `COCCNCc1ccc(-c2cc3nccc(Oc4ccc(NC(=O)C5(C(=O)Nc6ccc(F)cc6)CC5)cc4F)c3s2)nc1`, the “NF-kB SEAP reporter activity” value with RAW-Dual [1] (setting [4]) turned out to be 0.327; in the assay with RAW-Dual [1] (setting [5]), 0.388.
As for `COc1ccc2cc1Oc1ccc(cc1)CC1c3cc(c(OC)cc3CCN1C)Oc1c(O)c(OC)cc3c1C(C2)N(C)CC3` (centres undefined) (library stock concentration (final ~1000-fold dilution): 10 mM), the “NF-kB SEAP reporter activity” value in the assay with RAW-Dual [3] (agonist: LPS (TLR4) 0.1 ug/mL) was 1.81; in the assay on RAW-Dual [3] (setting [6]), 0.241; in the assay on RAW-Dual [3] (setting [7]), 2.15; in the assay with RAW-Dual [3] (setting [8]), 1.31.
For the molecule `COc1ccc2cc1Oc1ccc(cc1)CC1c3cc(c(OC)cc3CCN1C)Oc1c(O)c(OC)cc3c1C(C2)N(C)CC3` (centres undefined), the results for the “NF-kB SEAP reporter activity” value in the assay with RAW-Dual [1] (setting [9]) and in the assay with RAW-Dual [1] (setting [10]) were 0.618 and 2.39, respectively.
Consider `O=C1C(CCC(O)c2ccc(F)cc2)C(c2ccc(O)cc2)N1c1ccc(F)cc1` (centres undefined), for which the “NF-kB SEAP reporter activity” value in the assay with RAW-Dual [1] (setting [4]) is 0.952; with RAW-Dual [1] (setting [5]), 1.38.
As to `O=C1C(CCC(O)c2ccc(F)cc2)C(c2ccc(O)cc2)N1c1ccc(F)cc1` (centres undefined) (library stock concentration (final ~1000-fold dilution): 10 mM), the “NF-kB SEAP reporter activity” value in the assay on RAW-Dual [2] (agonist: LPS (TLR4) 0.1 ug/mL) turned out to be 1.42; with RAW-Dual [2] (setting [6]), 0.665; in the assay with RAW-Dual [2] (setting [7]), 0.889; with RAW-Dual [2] (setting [8]), 0.589.

For the origin of these results see the supplement of paper PMC10037445.
